Assay results from PubChem BioAssay (Tox21).
Inconclusive results are not listed. Where a call stands in place of a potency, no number is given. The source holds several records for some structures; these can differ, active in one and inactive in another. Calls of active or inactive are those of the source. Unless noted, calls come from the whole dose curve.

test system: not listed separately; assay: qHTS assay to identify small molecule agonists of the estrogen related receptor signaling pathway with the pleiotropic PPARgamma coactivator (PGC) from Tox21 10K library (AID 1224842; active = well fitted activation curve with a large enough effect in the repeat runs; note: nearly all actives have a fitted effect of over 15% in size); conditions: PGC/ERR reporter cell line, luciferase ONE-Glo, 18 h; series mostly up to 92.4 µM
Summary of the method: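 PGC/ERR reporter cell line, 2,000 cells per well, incubated 6 h at 37 C before 23 nL compound in DMSO was added. After 18 h at 37 C, One-Glo luminescence read following 30 min at room temperature.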

SMILES | Potency
CNCC(O)c1ccc(O)cc1 (stereo not given) | inactive
Cl[C@H]1OCCO[C@@H]1Cl | inactive
COC(C)(C)CCCC(C)C/C=C/C(C)=C/C(=O)OC(C)C (stereo not given) | inactive
Nc1cccc(Cl)c1 | inactive
Cc1cc(O)ccc1Cl | inactive
C=CCN=C=S | inactive
Cc1ccc(O)c(C)c1 | inactive
O=[N+]([O-])c1ccc(Cl)c(Cl)c1 | inactive
CCNc1nc(Cl)nc(NC(C)C)n1 | inactive
O=[N+]([O-])c1cc([As](=O)(O)O)ccc1O | inactive
O=C(O)Cc1ccccc1 | inactive
CC(C)c1cccc(C(C)C)c1O | inactive
CNC(=O)O/N=C/C(C)(C)SC | inactive
C=CC#N | inactive
Cc1cccc(N)c1 | inactive
CN(C)NC(=O)CCC(=O)O | inactive

biological target: Thyrotropin receptor (Homo sapiens) (UniProt P16473); assay: qHTS assay to identify small molecule agonists of the thyroid stimulating hormone receptor (TSHR) signaling pathway (AID 1224843); conditions: TSHR-HEK293 cells, cAMP HTRF, agonist mode, 30 min; series mostly up to 92.4 µM; note: nearly all actives have a fitted effect of over 45% in size
Summary of the method: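 Agonist-mode screen: TSHR HEK293 cells received test chemicals for half an hour at room temperature, then HTRF cAMP detection reagents for one hour prior to fluorescence measurement. Each chemical ran as a 15-concentration series, triplicated.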

Thyrotropin receptor (Homo sapiens), sequence (P16473 whole entry, looked up): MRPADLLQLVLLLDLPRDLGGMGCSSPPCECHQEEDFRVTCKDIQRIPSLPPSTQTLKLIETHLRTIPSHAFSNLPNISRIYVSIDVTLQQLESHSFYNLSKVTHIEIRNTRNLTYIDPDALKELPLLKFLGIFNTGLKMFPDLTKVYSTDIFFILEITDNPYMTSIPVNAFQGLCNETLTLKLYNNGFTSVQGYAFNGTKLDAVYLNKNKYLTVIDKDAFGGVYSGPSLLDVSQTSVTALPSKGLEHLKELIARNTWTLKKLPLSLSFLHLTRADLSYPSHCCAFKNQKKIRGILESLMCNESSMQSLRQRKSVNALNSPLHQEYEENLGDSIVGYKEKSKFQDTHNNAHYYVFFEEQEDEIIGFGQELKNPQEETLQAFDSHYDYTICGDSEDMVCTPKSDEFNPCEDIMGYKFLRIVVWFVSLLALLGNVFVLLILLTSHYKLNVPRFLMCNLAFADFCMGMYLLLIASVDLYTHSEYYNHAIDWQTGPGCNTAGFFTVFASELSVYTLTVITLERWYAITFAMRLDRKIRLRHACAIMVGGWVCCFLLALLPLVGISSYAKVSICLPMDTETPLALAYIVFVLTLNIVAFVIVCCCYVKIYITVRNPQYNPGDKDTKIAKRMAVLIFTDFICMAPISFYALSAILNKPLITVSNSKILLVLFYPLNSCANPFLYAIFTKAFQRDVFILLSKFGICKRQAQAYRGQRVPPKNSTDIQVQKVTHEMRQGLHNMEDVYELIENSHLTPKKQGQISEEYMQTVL

SMILES | Potency
OCC(O)CCl (stereo not given) | inactive
CNCC(O)c1ccc(O)cc1 (stereo not given) | inactive
Cl[C@H]1OCCO[C@@H]1Cl | inactive
O=C(O)CCCc1ccc(N(CCCl)CCCl)cc1 | inactive
N#CN=C(N)N | inactive
N#Cc1cccc(C#N)c1 | inactive
COC(C)(C)CCCC(C)C/C=C/C(C)=C/C(=O)OC(C)C (stereo not given) | inactive
Nc1cccc(Cl)c1 | inactive
Clc1cnc(Oc2ccc(Oc3ncc(Cl)cc3Cl)cc2)c(Cl)c1 | inactive
Cc1cc(O)ccc1Cl | inactive
C=CCN=C=S | inactive
Cc1ccc(O)c(C)c1 | inactive
CSc1nnc(C(C)(C)C)c(=O)n1N | inactive
O=[N+]([O-])c1ccc(Cl)c(Cl)c1 | inactive
FC(F)(F)c1ccc(Cl)cc1 | inactive
CNC(=O)Oc1cccc2ccccc12 | inactive
Sc1ccccc1 | inactive
CNC(=O)O/N=C/C(C)(C)S(C)=O (stereo not given) | inactive
CCNc1nc(Cl)nc(NC(C)C)n1 | inactive
O=[N+]([O-])c1cc([As](=O)(O)O)ccc1O | inactive
CN(C)C(=O)Nc1cccc(C(F)(F)F)c1 | inactive
CC(C)c1cccc(C(C)C)c1O | inactive
CNC(=O)O/N=C/C(C)(C)SC | inactive
CC(C)CCCCCCOC(=O)c1ccccc1C(=O)OCCCCCCC(C)C | inactive
C=CC#N | inactive
O=C(O)C1C(C(=O)O)C2(Cl)C(Cl)=C(Cl)C1(Cl)C2(Cl)Cl (stereo not given) | inactive
CN(C)NC(=O)CCC(=O)O | inactive

test system: not listed separately; assay: qHTS assay to identify small molecule agonists of the hypoxia (HIF-1) signaling pathway - cell viability counter screen (AID 1224844); conditions: HRE-bla ME-180 viability, CellTiter-Glo luminescence, 17 h; series mostly up to 76.8 µM; note: nearly all actives have a fitted effect of over 50% in size
Summary of the method: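 Viability counter screen: HRE-bla ME-180 cells plated 5 hrs before compound addition, treated 17 hrs at 37C and 5% CO2, then CellTiter-Glo added after the FRET reporter read; luminescence after 30 min.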

SMILES | Potency
OCC(O)CCl (stereo not given) | inactive
CNCC(O)c1ccc(O)cc1 (stereo not given) | inactive
O=C(O)CCCc1ccc(N(CCCl)CCCl)cc1 | inactive
COC(C)(C)CCCC(C)C/C=C/C(C)=C/C(=O)OC(C)C (stereo not given) | inactive
Cc1cc(O)ccc1Cl | inactive
CSc1nnc(C(C)(C)C)c(=O)n1N | inactive
Cc1cc(Cl)ccc1OC(C)C(=O)O (stereo not given) | inactive
O=[N+]([O-])c1ccc(Cl)c(Cl)c1 | inactive
CNC(=O)Oc1cccc2ccccc12 | inactive
O=[N+]([O-])c1cc([As](=O)(O)O)ccc1O | inactive
O=C(O)Cc1ccccc1 | inactive
CN(C)C(=O)Nc1cccc(C(F)(F)F)c1 | inactive
CC(C)c1cccc(C(C)C)c1O | inactive
CNC(=O)O/N=C/C(C)(C)SC | inactive
O=C(O)C1C(C(=O)O)C2(Cl)C(Cl)=C(Cl)C1(Cl)C2(Cl)Cl (stereo not given) | inactive
Cc1cccc(N)c1 | inactive
CN(C)NC(=O)CCC(=O)O | inactive

test system: not listed separately; assay: qHTS assay to identify small molecule agonists of H2AX (AID 1224845; active = well fitted activation curve with a large enough effect in the signal ratio in the repeat runs, not every such curve was filed as active; the % refers to the signal ratio; note: potency is the fitted concentration of half-maximal effect); conditions: CHO-K1 phospho-H2AX Ser139 HTRF, 3 h; series mostly up to 154 µM
Summary of the method: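 Wild-type CHO-K1 cells, plated overnight, exposed 3hr at 37C to 15 concentrations (0.76% DMSO final). Lysed, then HTRF anti-pH2AX (S139) cryptate and anti-H2AX-d2 antibodies, 24 hr room temperature; 665/620 nm emission read.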

SMILES | Potency
OCC(O)CCl (stereo not given) | inactive
CNCC(O)c1ccc(O)cc1 (stereo not given) | inactive
Cl[C@H]1OCCO[C@@H]1Cl | inactive
O=C(O)CCCc1ccc(N(CCCl)CCCl)cc1 | 56.9 µM (active)
N#CN=C(N)N | inactive
N#Cc1cccc(C#N)c1 | inactive
COC(C)(C)CCCC(C)C/C=C/C(C)=C/C(=O)OC(C)C (stereo not given) | inactive
Nc1cccc(Cl)c1 | inactive
Clc1cnc(Oc2ccc(Oc3ncc(Cl)cc3Cl)cc2)c(Cl)c1 | inactive
Cc1cc(O)ccc1Cl | inactive
C=CCN=C=S | inactive
Cc1ccc(O)c(C)c1 | inactive
CSc1nnc(C(C)(C)C)c(=O)n1N | inactive
Cc1cc(Cl)ccc1OC(C)C(=O)O (stereo not given) | inactive
O=[N+]([O-])c1ccc(Cl)c(Cl)c1 | inactive
FC(F)(F)c1ccc(Cl)cc1 | inactive
CNC(=O)Oc1cccc2ccccc12 | 99.8 µM (active) and inactive
Sc1ccccc1 | inactive
CNC(=O)O/N=C/C(C)(C)S(C)=O (stereo not given) | inactive
CCNc1nc(Cl)nc(NC(C)C)n1 | inactive
O=[N+]([O-])c1cc([As](=O)(O)O)ccc1O | inactive
O=C(O)Cc1ccccc1 | inactive
CN(C)C(=O)Nc1cccc(C(F)(F)F)c1 | inactive
CC(C)c1cccc(C(C)C)c1O | inactive
CNC(=O)O/N=C/C(C)(C)SC | inactive
CC(C)CCCCCCOC(=O)c1ccccc1C(=O)OCCCCCCC(C)C | inactive
C=CC#N | inactive
O=C(O)C1C(C(=O)O)C2(Cl)C(Cl)=C(Cl)C1(Cl)C2(Cl)Cl (stereo not given) | inactive
Cc1cccc(N)c1 | inactive
CN(C)NC(=O)CCC(=O)O | inactive
